The text below walks through data of PubChem BioAssay.

The nature of assay [1]: reducers of endogenous Her2 protein level, primary screen, SKBR3 breast tumor cells, AlphaScreen, ATP viability (AID 461;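 active = Her2 level under about 52% in both replicate screens, with viability over 70% of control, limit read from the data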;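 for Her2 level: lower value means less Her2 protein in the cells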;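 for viability: percent of carrier control wells set as 100% viability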). As to conditions: 18-24 h, measured here: SKBR3 viability, ATP luminescence, at 10 µM. Background: Bead proximity is the source of the signal in Alpha formats.
The target in assay [2] is Receptor tyrosine-protein kinase erbB-2 (Homo sapiens) (UniProt P04626). Described as above. To be noted: 18-24 h, at 10 µM, stronger effect = lower value.
Chain of Receptor tyrosine-protein kinase erbB-2 (Homo sapiens) (P04626 whole entry, looked up): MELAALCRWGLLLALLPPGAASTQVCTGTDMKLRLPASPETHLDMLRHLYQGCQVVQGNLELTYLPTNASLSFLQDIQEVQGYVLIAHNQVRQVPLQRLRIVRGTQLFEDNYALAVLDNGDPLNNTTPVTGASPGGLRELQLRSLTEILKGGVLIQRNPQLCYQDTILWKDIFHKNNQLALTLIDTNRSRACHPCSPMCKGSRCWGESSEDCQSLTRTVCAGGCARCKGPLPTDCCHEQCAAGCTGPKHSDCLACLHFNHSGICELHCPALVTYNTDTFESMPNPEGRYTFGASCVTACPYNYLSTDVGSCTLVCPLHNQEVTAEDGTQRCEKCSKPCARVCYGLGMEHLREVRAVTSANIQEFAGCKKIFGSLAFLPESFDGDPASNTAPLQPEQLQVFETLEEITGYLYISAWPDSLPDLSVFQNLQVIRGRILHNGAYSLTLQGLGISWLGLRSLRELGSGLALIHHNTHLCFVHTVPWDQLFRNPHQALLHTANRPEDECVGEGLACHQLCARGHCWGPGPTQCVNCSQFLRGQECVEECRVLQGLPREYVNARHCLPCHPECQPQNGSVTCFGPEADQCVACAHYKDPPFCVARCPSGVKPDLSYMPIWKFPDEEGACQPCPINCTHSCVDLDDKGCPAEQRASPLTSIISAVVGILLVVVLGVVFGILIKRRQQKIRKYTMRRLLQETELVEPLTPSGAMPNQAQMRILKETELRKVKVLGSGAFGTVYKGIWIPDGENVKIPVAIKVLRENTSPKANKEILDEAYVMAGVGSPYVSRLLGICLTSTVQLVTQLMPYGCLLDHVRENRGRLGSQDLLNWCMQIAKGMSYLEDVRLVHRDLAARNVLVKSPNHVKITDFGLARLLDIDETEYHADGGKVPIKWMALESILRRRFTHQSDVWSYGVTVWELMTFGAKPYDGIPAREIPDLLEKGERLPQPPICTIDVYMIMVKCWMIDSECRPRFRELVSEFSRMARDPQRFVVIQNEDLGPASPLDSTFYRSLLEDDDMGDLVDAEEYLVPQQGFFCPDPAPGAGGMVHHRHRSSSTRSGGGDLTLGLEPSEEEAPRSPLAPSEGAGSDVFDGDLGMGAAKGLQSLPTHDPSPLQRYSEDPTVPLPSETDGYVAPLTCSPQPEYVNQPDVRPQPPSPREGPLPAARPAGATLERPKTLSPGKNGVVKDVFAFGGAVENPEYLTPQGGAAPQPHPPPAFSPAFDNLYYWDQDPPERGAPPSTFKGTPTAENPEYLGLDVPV
Assay [3] can be described thus: SK-BR-3 cell growth inhibitors, pilot screen, 24 h, human (AID 572;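 active = viability at or below 10% of carrier control in both of two separate runs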;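 note: compound exposure lasted between 18 and 24 h rather than exactly 24 h; 100% = carrier-treated control wells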). As to conditions: SK-BR-3 viability, CellTiter-Glo luminescence, at 10 µM, stronger effect = lower value. (ATP-based viability assays read luminescence as a measure of living cells.)
Assay [4] is described as follows: HUVEC growth inhibition – cell-based, human, primary screen (AID 575;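 active = viability at or below 30% in both replicate assays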;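 note: 100% = median of untreated cell wells with 0.1% DMSO on each plate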). As to conditions: HUVEC proliferation, CellTiter-Glo luminescence, 72 h; at 10 µM; stronger effect = lower value.
Assay [5] is described as follows: growth inhibitors of H69AR lung tumor, primary screen, human, duplicate replicates (AID 580;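 active = viability at or under a set limit in both replicates, limit being median viability minus 3 SD, cut at about 48% in these data, passing the limit was not always enough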;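 note: 100% = mean luminescence of untreated wells and 0% = no signal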). To be noted: H69AR lung tumor cells viability, ATP luminescence, 72 h; at 10 µM; stronger effect = lower value.
Assay [6] is described as follows: reversal of MRP1-mediated doxorubicin resistance, pilot screen, H69AR cells, doxorubicin co-treatment (AID 601;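 active = viability loss from added drug above about 55%, and viability with drug at most 40%, in both replicates, limit read from the data, passing the limit was not always enough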). As to conditions: CellTiter-Glo, 72 h, at 10 µM; for differential viability (reversal): stronger effect = higher value.
Assay [7] is described as follows: 384-well plate pilot, post-Golgi transport modulator project, inhibition of yeast transport mutant growth (AID 636; in the data active = inhibition above about 31%). As to conditions: absorbance 615 nm, about 18 h, stronger effect = higher value.
The nature of assay [8]: growth suppression of yeast trafficking mutant, preliminary HTS, modulators of trafficking downstream of Golgi apparatus project, 1536-format plate, OD 615 nm (AID 637; in the data active = inhibition above about 30%). To be noted: yeast transport mutant growth, absorbance 615 nm, 18 h; stronger effect = higher value.
Assay [9] can be described thus: OD615 S. cerevisiae growth inhibition, permissive medium, pilot counter-assay, permissive growth control for S. cerevisiae lifespan shortening project (AID 705;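 active = growth inhibition above 25% in both replicates, a cutoff set 3 SD above the mean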). As to conditions: OD615, 24 h, at 10 µM, stronger effect = higher value.
A short description of assay [10]: Restrictive medium S. cerevisiae growth inhibition, OD615, pilot screen of yeast lifespan reduction project, restrictive growth control (AID 706;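 active = growth inhibition above a set limit, 3 SD over mean compound inhibition, in both replicates, cut at about 43% in these data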;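 note: modified DeaD lifespan yeast strain shifted to restrictive glucose medium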). To be noted: OD615, 48 h, at 10 µM, stronger effect = higher value.
Assay [11] in a line: viability gain of MRP-1-high H69AR cells under doxorubicin, pilot screen, MRP-1 activator project, CellTiter-Glo, duplicate (AID 807).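 Note: compound pretreatment 18-22 h then 72 h combined with doxorubicin; 0% = doxorubicin alone and 100% = vehicle without doxorubicin.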 As to conditions: H69AR viability with doxorubicin, CellTiter-Glo luminescence; at 10 µM; stronger effect = higher value.
A short description of assay [12]: growth suppression of beta-catenin knockout HCT116, pilot screen, human colon tumor cells (AID 823;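 active = cell viability at or below a set limit in both duplicate runs, the limit being the all-compound median minus 4 SD, cut at about 23% in these data, passing the limit was not always enough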;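 note: 0% = wells killed by 20 µM Hyamine and 100% = untreated DMSO cell wells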). As to conditions: CellTiter-Glo, 60 h, at 10 µM, stronger effect = lower value.
Assay [13] in a line: growth suppression of PTEN-deleted HCT116, pilot screen, cell-based, HCT116 clonal line, CellTiter-Glo (AID 824;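 active = viability at or below 27.92% in each of two runs, the all-compound median minus 4 SD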;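 note: 0% = 20 µM Hyamine control and 100% = vehicle cell control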). To be noted: 60 h, at 10 µM, stronger effect = lower value.
The nature of assay [14]: inhibitors of the yeast RAM network, pilot screen, dse1pr::URA3 reporter, 5-FOA selection (AID 869;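 active = inhibition over a set limit, the all-compound mean plus 3 SD, in both replicate runs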;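 note: 0% = DMSO wells with no growth and 100% = 10 µM 1-NA-PP1 with full growth; RAM network block rescues cells from 5-FOA so hits raise OD615 growth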). As to conditions: S. cerevisiae dse1pr::URA3 5-FOA growth, OD615, 2 d; at 10 µM; stronger effect = higher value; strain carries analog-sensitive mutant Cbk1 kinase.
The nature of assay [15]: RAM signaling pathway blockade in yeast – S. cerevisiae, Pdr1DBD-CYC8 efflux-inhibited sensitized strain, primary screen (AID 1298;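 active = RAM network inhibition above 8.4% in each of two replicates, 3 SD over the compound average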;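 note: 0% = DMSO untreated cells without growth and 100% = 10 µM 1-NA-PP1 full growth; higher means more yeast growth rescued from 5-FOA killing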). As to conditions: S. cerevisiae cbk1-as DSE1-URA3 strain, 5-FOA growth OD615, 2 d; at 50 µM; stronger effect = higher value.
Where [16] appears, read: H69AR cells + 2 uM doxorubicin, measured here: viability with 2 uM doxorubicin, stronger effect = lower value.
Where [17] appears, read: H69AR cells, compound alone cytotoxicity.

Records with an inconclusive call do not appear. Calls of active or inactive are those of the source.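 Rule for the calls, unless noted: active = viability increase at or above a cutoff of the median across tested compounds plus 3 SD (cut at about 8.5% in these data, passing the limit was not always enough); inconclusive = some gains above the cutoff, reason not given; inactive = the rest.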

Regarding `COc1ccccc1C(=O)OCn1nnc2ccccc2c1=O`, the viability (in general, a read-out of living cells in per cent, often relative to untreated cells) in [1] was 96.5%; in assay [3], 96.5% (inactive); in assay [4] it was 78.8% (inactive); in assay [5] it was 99.5% (inactive); in assay [6] (setting [16]), 115%; in [6] (setting [17]), 99.5%. The viability in [12] was 95% (inactive); in assay [13], 91.2% (inactive). In addition, the Her2 level in assay [2] is 98% (inactive). Besides, the differential viability (reversal) in assay [6] (H69AR cells + 2 uM doxorubicin) is -15.4% (inactive). The inhibition – broadly, the change of the read-out against control, counted positive when it falls – was -4.27% (inactive) in assay [7], 1.17% (inactive) in assay [8] and 0.655% (inactive) in assay [14]. In addition, the growth inhibition in assay [9] was -11.2% (inactive); in [10] it was -10.4% (inactive). Also, the viability increase in assay [11] is -0.53% (inactive). Besides, the RAM network inhibition in assay [15] is 0.92% (inactive).

On to `COc1ccc(CCNC(=O)C2(C)CCC(=O)N2Cc2ccc3c(c2)OCO3)cc1OC` (stereo not given), for which the viability in [1] is 77.5%; in [3], 77.5% (inactive); in [4], 88.2% (inactive); in assay [5], 92.8% (inactive); in assay [6] (setting [16]), 87.2%; in assay [6] (setting [17]), 92.8%. The viability is 102% (inactive) in [12] and 97.5% (inactive) in [13]. The Her2 level in assay [2] is 98% (inactive). The differential viability (reversal) in assay [6] (H69AR cells + 2 uM doxorubicin) is 5.6% (inactive). Also, the inhibition in [7] is -2.69% (inactive); in [8], -5.17% (inactive); in assay [14] it was 0.985% (inactive). The growth inhibition was -13.9% (inactive) in assay [9] and -25.8% (inactive) in [10]. For the same compound, in assay [11], the viability increase was 0.26% (inactive). Besides, the RAM network inhibition in assay [15] is 1.36% (inactive).

For the compound `COc1ccc(CNC(=O)c2cnc3n(c2=O)CCS3)cc1`, the viability is 81.5% in [1]; 81.5% (inactive) in assay [3]; 90.6% (inactive) in assay [4]; 94.9% (inactive) in [5]; 97.9% in [6] (setting [16]); 94.9% in [6] (setting [17]). The viability in assay [12] is 95.8% (inactive); in assay [13] it was 98.3% (inactive). In addition, the Her2 level in [2] is 87.5% (inactive). The differential viability (reversal) in assay [6] (H69AR cells + 2 uM doxorubicin) is -3.02% (inactive). Further, the inhibition in assay [7] was -3.87% (inactive); in assay [8] it was -2.17% (inactive); in [14] it was 3.5% (inactive). In addition, the growth inhibition in assay [9] was 5.72% (inactive); in assay [10], 4.27% (inactive). Further, the viability increase in assay [11] is -1.21% (inactive). The RAM network inhibition in assay [15] was 2.5% (inactive).

Consider `CCCOc1ccc2ccccc2c1/C=N/n1cnnc1`, for which the viability was 93% in assay [1]; 93% (inactive) in [3]; 66.7% (inactive) in assay [4]; 72.3% (inactive) in [5]; 69.2% in assay [6] (setting [16]); 72.3% in assay [6] (setting [17]). Besides, the values for the viability in [12] and in [13] were 92.4% (inactive) and 80.9% (inactive), respectively. The Her2 level in assay [2] is 91% (inactive). The differential viability (reversal) in assay [6] (H69AR cells + 2 uM doxorubicin) was 3.08% (inactive). Further, the inhibition in assay [7] is -3.08% (inactive); in [8], 2.67% (inactive); in assay [14], -0.575% (inactive). The growth inhibition in assay [9] was -0.81% (inactive); in assay [10], 6.62% (inactive). The viability increase in assay [11] was -5.76% (inactive). Besides, the RAM network inhibition in assay [15] is -1.74% (inactive).

`COc1ccc(OC)c(C2=NOC(C(=O)Nc3c(C)n(C)n(-c4ccccc4)c3=O)C2)c1` (stereo not given): the viability in assay [1] is 88.5%; in assay [3], 88.5% (inactive); in [4], 84.6% (inactive); in assay [5], 95.3% (inactive); in assay [6] (setting [16]), 86.5%; in assay [6] (setting [17]) it was 95.3%. Also, the viability was 99.4% (inactive) in assay [12] and 107% (inactive) in assay [13]. The Her2 level in [2] is 96% (inactive). For the same compound, the differential viability (reversal) in assay [6] (H69AR cells + 2 uM doxorubicin) was 8.86% (inactive). The inhibition in [7] is -2.93% (inactive); in assay [8], -7.54% (inactive); in assay [14], 0.74% (inactive). Moreover, the growth inhibition in assay [9] is -11.8% (inactive); in assay [10] it was -24% (inactive). The viability increase in assay [11] is -0.56% (inactive). Besides, the RAM network inhibition in [15] was 3.94% (inactive).
